Data on 5 compounds can be found in PubChem BioAssay.

Experiment [1] is described as follows: small molecules captured by biotinylated probe aFSTL3 – biochemical, small-molecule microarray, fluorescence 635/667, stem cell growth factor project, primary screen (AID 1064).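 Note: measures binding of the biotinylated anti-FSTL3 antibody to printed compounds.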 The conditions noted are these: higher = more signal.
The nature of experiment [2]: binders from COS7 lysate, DM2A8 probe, primary screen, torsin A project, cell lysate, small-molecule microarray, fluorescence 635/667 (AID 1065). The conditions noted are these: higher = more signal, COS7 lysate expressing mutant human TOR1A.
Experiment [3] can be described thus: small molecules captured by biotinylated probe aFGF2 – biochemical, small-molecule microarray, fluorescence 635/667, stem cell growth factor project, primary screen (AID 1067).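 Note: measures binding of biotinylated aFGF2 protein to printed compounds on slides; z-score merges feature fluorescence and signal-to-noise across triplicate slides.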 The conditions noted are these: higher = more signal.
Experiment [4] in a line: small molecules captured by biotinylated probe aFGF10 – biochemical, small-molecule microarray, fluorescence 635/667, stem cell growth factor project, primary screen (AID 1071).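 Note: score merges 667 nm spot intensity and signal to noise from triplicate slides.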 The conditions noted are these: higher = more signal.
In experiment [5] the target is Neurogenic locus notch homolog protein 2 (Homo sapiens) (UniProt Q04721). The experiment can be described thus: small molecules binding Notch2 protein – biochemical, small-molecule microarray, 635 nm fluorescence, stem cell growth factors, primary screen (AID 1073). The conditions noted are these: higher = more signal.
The target in experiment [6] is Pro-neuregulin-1, membrane-bound isoform (Homo sapiens) (UniProt Q02297). The experiment can be described thus: small molecules binding neuregulin-1 protein – biochemical, small-molecule microarray, fluorescence 635/667, psychiatric disease protein project, primary screen (AID 1075).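 Note: score combines 667 nm spot fluorescence with signal to noise.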 The conditions noted are these: NRG1 binding, 635 nm fluorescence, higher = more signal.

Experiment [7] deals with Neuregulin-1 EGF-like domain. Nature of the experiment: small molecules binding NRG1 EGF domain – biochemical, small-molecule microarray, 635 nm fluorescence, primary screen (AID 1081).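 Note: binding of the protein to compounds printed on small-molecule microarray slides.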 The conditions noted are these: higher = more signal.
Experiment [8] in a line: FRG1 expression reporter modulators in myotubes – cell-based, C2C12 myotubes, firefly/Renilla luciferase, luminescence, FRG1 inhibition for FSHD, primary screen (AID 1084). The conditions noted are these: FRG1 promoter luciferase, higher = more signal, called active from +8 up or from −8 down.
The nature of experiment [9]: small molecules captured by biotinylated probe aFST – biochemical, small-molecule microarray, fluorescence 635/667, stem cell growth factor project, primary screen (AID 1086).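 Note: score merges 667 nm fluorescence with signal-to-noise of each printed compound spot.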 The conditions noted are these: higher = more signal.
Experiment [10] in a line: binders of probe aHhip on microarray, primary screen, stem cell growth factor project, biochemical, small-molecule microarray, fluorescence 635/667 (AID 1087).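 Note: score merges spot fluorescence at 667nm with spot signal to noise ratio.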 The conditions noted are these: higher = more signal.
The test system of experiment [11] is PRMT1 (protein arginine N-methyltransferase 1). Nature of the experiment: small molecules binding arginine methyltransferase PRMT1 – biochemical, small-molecule microarray, 635 nm fluorescence, primary screen (AID 1088).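 Note: binding of Prmt1 protein to compounds spotted on small-molecule microarray slides.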 The conditions noted are these: higher = more signal.
Experiment [12] can be described thus: growth effects on S. cerevisiae YJM789 – YJM789 clinical isolate, OD600, 24 h, basal, primary screen (AID 1089).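 Note: growth of clinical yeast isolate S. cerevisiae YJM 789 seeded 1000 cells per well; test concentration not given here.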 The conditions noted are these: higher = more signal, called active from +8 up or from −8 down.
The nature of experiment [13]: S. pombe growth modifiers, basal conditions – strain 972, OD600, 24 h, no modulator, primary screen (AID 1090).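 Note: basal condition with compound alone and no growth modifier present; test concentration not given here.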 The conditions noted are these: S. pombe 972 growth, higher = more signal, called active from +8 up or from −8 down.
Experiment [14] in a line: budding yeast growth modifiers under rapamycin – strain BY4716, OD600, 96 h, primary screen (AID 1091). Note: test concentration not given here. The conditions noted are these: S. cerevisiae BY4716 + rapamycin, higher = more signal, called active from +8 up or from −8 down.
The target of experiment [15] is Torsin-1A-interacting protein 2 (Homo sapiens) (UniProt Q8NFQ8). Nature of the experiment: small molecules binding lysate-expressed LULL1 – cell lysate, human LULL1 lysate, 635/667 nm fluorescence, primary screen (AID 1092).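 Note: probe is lysate of COS7 cells overexpressing human LULL1; score merges per-feature 667 nm fluorescence with signal-to-noise.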 The conditions noted are these: small-molecule microarray, hLULL1 lysate binding, 635 nm fluorescence; higher = more signal.
Experiment [16] can be described thus: optical density change of DRC41 E. coli – strain DRC41, OD650, 24 h, E. coli filamentation project, primary screen (AID 1093).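 Note: MC1000 strain lacking acrAB efflux and sulA so SOS filamentation is blocked; test concentration not given here.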 The conditions noted are these: E. coli DRC41 growth, higher = more signal, called active from +8 up or from −8 down.
The nature of experiment [17]: probe aLefty2 binding to arrayed compounds – biochemical, biotinylated probe, 635/667 nm fluorescence, primary screen (AID 1094).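 Note: score merges spot fluorescence near 667 nm with spot signal-to-noise ratio.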 The conditions noted are these: small-molecule microarray, higher = more signal.
Experiment [18] has as its system Noggin (protein binding on small-molecule microarray). Nature of the experiment: small molecules binding Noggin protein – biochemical, 635/667 nm fluorescence, primary screen (AID 1095).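 Note: score merges 667 nm feature fluorescence with signal to noise over triplicate slides.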 The conditions noted are these: 635 nm fluorescence, higher = more signal.
Experiment [19] deals with Neurogenic locus notch homolog protein 3 (Homo sapiens) (UniProt Q9UM47). The experiment can be described thus: small molecules binding NOTCH3 protein – biochemical, 635/667 nm fluorescence, primary screen (AID 1096). The conditions noted are these: small-molecule microarray, 635 nm fluorescence, higher = more signal.
The nature of experiment [20]: probe aEGFR binding to arrayed compounds – biochemical, biotinylated probe, 635/667 nm fluorescence, primary screen (AID 1097).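 Note: probe is a biotinylated anti-EGFR antibody binding compounds printed on slides; score combines fluorescence near 667 nm and signal to noise of each spot.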 The conditions noted are these: small-molecule microarray, higher = more signal.

Active and inactive are the calls of the source.

Pro-neuregulin-1, membrane-bound isoform (Homo sapiens), sequence (Q02297 whole entry, looked up, canonical isoform): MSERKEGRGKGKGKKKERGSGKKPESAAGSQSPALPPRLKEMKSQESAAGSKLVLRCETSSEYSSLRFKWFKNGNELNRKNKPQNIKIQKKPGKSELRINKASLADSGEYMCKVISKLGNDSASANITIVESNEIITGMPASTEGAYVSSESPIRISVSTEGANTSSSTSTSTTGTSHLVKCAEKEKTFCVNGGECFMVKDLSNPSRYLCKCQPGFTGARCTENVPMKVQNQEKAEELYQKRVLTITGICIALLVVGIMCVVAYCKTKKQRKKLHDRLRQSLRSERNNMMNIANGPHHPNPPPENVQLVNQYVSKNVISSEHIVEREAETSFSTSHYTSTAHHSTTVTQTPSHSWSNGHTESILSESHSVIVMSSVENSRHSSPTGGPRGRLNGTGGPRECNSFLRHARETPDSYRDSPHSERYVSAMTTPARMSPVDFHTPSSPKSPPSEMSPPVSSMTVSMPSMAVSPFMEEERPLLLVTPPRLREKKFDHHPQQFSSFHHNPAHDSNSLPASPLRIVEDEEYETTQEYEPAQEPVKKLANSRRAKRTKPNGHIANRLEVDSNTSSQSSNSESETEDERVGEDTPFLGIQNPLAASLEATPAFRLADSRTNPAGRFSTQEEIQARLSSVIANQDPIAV
Neurogenic locus notch homolog protein 3 (Homo sapiens), sequence (Q9UM47 whole entry, looked up): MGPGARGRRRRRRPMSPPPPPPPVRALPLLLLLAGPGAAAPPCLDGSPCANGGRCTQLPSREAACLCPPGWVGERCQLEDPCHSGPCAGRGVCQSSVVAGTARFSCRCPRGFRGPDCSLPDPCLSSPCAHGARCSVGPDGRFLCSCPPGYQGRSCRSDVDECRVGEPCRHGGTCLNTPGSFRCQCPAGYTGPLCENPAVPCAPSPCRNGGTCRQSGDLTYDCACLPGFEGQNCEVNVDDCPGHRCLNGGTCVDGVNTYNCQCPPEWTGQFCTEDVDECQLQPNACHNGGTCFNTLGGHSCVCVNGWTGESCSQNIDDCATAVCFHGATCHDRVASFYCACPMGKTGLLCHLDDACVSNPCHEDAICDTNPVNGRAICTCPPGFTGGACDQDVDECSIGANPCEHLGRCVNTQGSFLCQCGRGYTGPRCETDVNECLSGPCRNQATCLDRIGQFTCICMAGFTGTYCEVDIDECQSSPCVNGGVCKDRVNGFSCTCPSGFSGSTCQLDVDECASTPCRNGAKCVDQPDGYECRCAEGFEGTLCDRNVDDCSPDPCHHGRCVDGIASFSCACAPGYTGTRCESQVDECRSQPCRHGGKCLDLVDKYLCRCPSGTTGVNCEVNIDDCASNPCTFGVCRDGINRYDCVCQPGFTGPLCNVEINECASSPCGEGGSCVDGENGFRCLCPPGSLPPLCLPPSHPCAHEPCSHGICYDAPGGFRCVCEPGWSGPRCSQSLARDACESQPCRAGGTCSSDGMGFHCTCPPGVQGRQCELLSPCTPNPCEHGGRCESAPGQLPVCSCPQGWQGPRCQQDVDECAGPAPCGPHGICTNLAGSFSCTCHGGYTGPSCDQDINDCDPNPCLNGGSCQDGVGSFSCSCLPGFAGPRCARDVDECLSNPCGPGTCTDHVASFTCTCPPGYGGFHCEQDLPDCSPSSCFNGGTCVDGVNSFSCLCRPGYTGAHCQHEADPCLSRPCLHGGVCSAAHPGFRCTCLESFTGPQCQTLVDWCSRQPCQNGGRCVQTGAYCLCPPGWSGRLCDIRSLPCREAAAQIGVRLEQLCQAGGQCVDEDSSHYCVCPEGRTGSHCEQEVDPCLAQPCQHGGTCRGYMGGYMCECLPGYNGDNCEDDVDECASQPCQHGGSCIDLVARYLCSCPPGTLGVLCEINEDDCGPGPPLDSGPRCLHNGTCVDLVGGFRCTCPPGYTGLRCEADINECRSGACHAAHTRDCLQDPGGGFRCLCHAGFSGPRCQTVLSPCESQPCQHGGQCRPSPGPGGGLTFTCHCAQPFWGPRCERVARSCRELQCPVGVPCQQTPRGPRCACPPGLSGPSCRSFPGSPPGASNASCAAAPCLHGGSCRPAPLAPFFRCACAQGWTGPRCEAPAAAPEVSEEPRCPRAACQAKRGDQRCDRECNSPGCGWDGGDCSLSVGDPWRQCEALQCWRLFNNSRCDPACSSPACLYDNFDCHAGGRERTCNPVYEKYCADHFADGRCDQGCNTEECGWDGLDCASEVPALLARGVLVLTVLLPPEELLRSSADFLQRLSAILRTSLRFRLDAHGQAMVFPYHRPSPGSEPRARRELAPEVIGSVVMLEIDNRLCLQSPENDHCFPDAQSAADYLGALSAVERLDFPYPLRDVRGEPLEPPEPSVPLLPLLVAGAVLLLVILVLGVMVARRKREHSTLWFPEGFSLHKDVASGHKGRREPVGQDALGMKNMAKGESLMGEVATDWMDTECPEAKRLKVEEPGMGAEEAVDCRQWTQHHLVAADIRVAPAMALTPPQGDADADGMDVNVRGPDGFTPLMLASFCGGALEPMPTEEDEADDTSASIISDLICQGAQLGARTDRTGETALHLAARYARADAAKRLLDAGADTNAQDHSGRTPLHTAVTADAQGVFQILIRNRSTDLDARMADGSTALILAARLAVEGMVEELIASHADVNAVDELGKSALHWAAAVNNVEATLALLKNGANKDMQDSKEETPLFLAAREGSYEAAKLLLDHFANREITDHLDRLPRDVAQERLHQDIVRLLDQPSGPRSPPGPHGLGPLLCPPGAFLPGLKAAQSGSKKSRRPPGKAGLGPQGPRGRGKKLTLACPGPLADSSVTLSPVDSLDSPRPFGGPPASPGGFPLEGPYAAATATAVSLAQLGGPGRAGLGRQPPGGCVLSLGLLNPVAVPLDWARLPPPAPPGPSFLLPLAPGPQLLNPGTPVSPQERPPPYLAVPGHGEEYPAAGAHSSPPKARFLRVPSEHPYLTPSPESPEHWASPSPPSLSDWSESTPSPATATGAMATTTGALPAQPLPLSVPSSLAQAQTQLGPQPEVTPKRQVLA
Torsin-1A-interacting protein 2 (Homo sapiens), sequence (Q8NFQ8 whole entry, looked up): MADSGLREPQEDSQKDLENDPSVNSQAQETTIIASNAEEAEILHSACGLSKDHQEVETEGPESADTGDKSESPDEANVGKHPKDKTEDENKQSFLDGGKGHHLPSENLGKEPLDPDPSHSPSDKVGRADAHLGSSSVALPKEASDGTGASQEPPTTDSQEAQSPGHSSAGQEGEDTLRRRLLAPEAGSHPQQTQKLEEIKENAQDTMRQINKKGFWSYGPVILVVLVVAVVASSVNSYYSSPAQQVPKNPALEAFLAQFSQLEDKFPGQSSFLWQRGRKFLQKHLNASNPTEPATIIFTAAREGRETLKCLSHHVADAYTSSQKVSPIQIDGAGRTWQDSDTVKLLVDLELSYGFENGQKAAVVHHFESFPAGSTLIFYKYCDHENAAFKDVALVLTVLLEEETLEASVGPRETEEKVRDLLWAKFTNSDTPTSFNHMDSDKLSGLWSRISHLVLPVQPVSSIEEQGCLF

In the case of `Cc1ccc(S[C@]2(C(=O)NCCCN(C)C)CC(=O)N(Cc3ccccc3C(F)(F)F)[C@@H]2c2ccc(CO)cc2)cc1`, the composite z-score is 0.678 in experiment [1]; -0.554 in [2]; -0.138 in experiment [3]; -0.572 in [4]; -1.37 in experiment [5]; 0.907 in experiment [6]. The composite z-score in experiment [7] is -1.08; in experiment [9], 0.0539; in experiment [10] it was -0.0994; in experiment [11], 0.486; in [15] it was 1.91; in experiment [17] it was 0.0446. The composite z-score was -0.858 in experiment [18], -1.3 in experiment [19] and -0.227 in experiment [20]. The z-score in [8] was -1.31 (inactive); in [12], -0.339 (inactive); in [13], -0.543 (inactive); in experiment [14] it was -0.914 (inactive); in experiment [16] it was 0.783 (inactive).

As for `COC(=O)[C@@]1(Cc2ccc(OC)cc2)[C@H]2c3cc(C(=O)N(C)C)n(CCc4ccccn4)c3C[C@H]2CN1C(=O)c1ccccc1`, the composite z-score was 1.63 in experiment [1]; -0.0525 in experiment [2]; 0.638 in experiment [3]; 0.402 in experiment [4]; 1.61 in [5]; 0.428 in experiment [6]. In addition, the composite z-score in experiment [7] was 1.05; in experiment [9], 1.38; in experiment [10], 0.47; in experiment [11], -0.663; in [15], 2.5; in experiment [17], 1.09. Besides, the results for the composite z-score in [18], in experiment [19] and in [20] were -0.307, 0.0532 and 0.865, respectively. The z-score is 0.845 (inactive) in [8]; 0.735 (inactive) in experiment [12]; 1.55 (inactive) in [13]; 2.81 (inactive) in experiment [14]; -0.901 (inactive) in experiment [16].

Turning to `C=CCNC(=O)[C@@H]1[C@H]2C(=O)O[C@H](c3ccccc3)[C@H](c3ccccc3)N2[C@H](c2ccc(O)cc2)[C@@]12C(=O)Nc1ccc(C#CCNC(N)=O)cc12`, the composite z-score was 0.0358 in [1]; 0.135 in experiment [2]; -0.114 in experiment [3]; -0.172 in experiment [4]; -0.383 in experiment [5]; 0.623 in experiment [6]. The composite z-score in [7] was -0.0033; in [9], -0.633; in experiment [10], -0.226; in [11] it was 0.575; in experiment [15], 2.13; in experiment [17] it was -0.117. The composite z-score in experiment [18] was 0.385; in experiment [19], 0.0332; in experiment [20] it was -0.172. In addition, the z-score is 1.57 (inactive) in [8]; -0.358 (inactive) in experiment [12]; 0.112 (inactive) in experiment [13]; 1.69 (inactive) in experiment [14]; -1.11 (inactive) in [16].

Regarding `NC(=O)N1C(=O)C2C(C1=O)C1C=C(c3ccc(CO)cc3)C2C(c2cccs2)N1Cc1cccc(OC(F)(F)F)c1` (stereo not given), the composite z-score in [1] was 0.677; in experiment [2] it was 0.639; in [3] it was -0.0085; in [4] it was 0.326; in [5], -0.596; in experiment [6] it was 1.3. Further, the composite z-score in experiment [7] was 0.106; in [9], 0.322; in experiment [10], -0.0645; in [11], -0.139; in [15] it was 1.01; in experiment [17], 0.181. For the same compound, the figures for the composite z-score in experiment [18], in [19] and in experiment [20] were -0.312, -0.146 and 0.0089, respectively. The z-score in experiment [8] is -0.723 (inactive); in experiment [12], -1.7 (inactive); in experiment [13] it was -4.45 (inactive); in experiment [14] it was 3.82 (inactive); in experiment [16], -0.528 (inactive).

Turning to `CC(C)NC(=O)[C@@]1(C)c2ccccc2C(=O)N(Cc2cc(C(F)(F)F)cc(C(F)(F)F)c2)[C@H]1c1ccc(CO)cc1`, the composite z-score was 0.43 in [1]; -1.42 in experiment [2]; -0.128 in experiment [3]; -0.477 in [4]; -0.753 in experiment [5]; 0.353 in [6]. In addition, the composite z-score was 1.27 in experiment [7]; -0.213 in experiment [9]; -0.374 in experiment [10]; 1.4 in experiment [11]; 3 in experiment [15]; -0.239 in [17]. Moreover, the composite z-score is -0.729 in experiment [18], -0.301 in experiment [19] and -0.295 in experiment [20]. Also, the z-score in experiment [8] was -1.38 (inactive); in experiment [12], 0.49 (inactive); in experiment [13], 0.155 (inactive); in experiment [14] it was -0.0902 (inactive); in experiment [16], -0.0192 (inactive).
